# Shown are actives, neighbours in structure and some others; about 1.3% of the full set was active somewhere.
# RGS4 inhibitor = human RGS4 inhibition; Potency, µM (titrated, usually from 114 µM), for the others: at the highest dose activity change, negative = inhibition, most hits filed as inhibitors; P49798; 390,000 tested, 0.039% active; Transcreener GDP fluorescence polarization, RGS4-accelerated GTP hydrolysis; note: % is set by controls: 0 for no effect and ±100 for the full control effect; nearly all actives have a fitted effect of over 75% in size
#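 MLSMR compounds (23 nl, pin-transferred) preincubated 10 min at room temperature with a 500nM (2x) first reagent, then RGS4 at 900nM (2x) plus Transcreener GDP mix added; fluorescence polarization (620/688 nm) read before and after 90 min at 30 °C.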
# EPAC1 antagonist = antagonists of human EPAC1. O95398. EPAC1 GEF assay, Rap1b-BODIPY-GDP exchange fluorescence. Potency, µM (series often up to 115 µM), inactives show at the highest dose activity change, negative = inhibition, usual class: inhibitors. 360,000 tested, 0.14% active. AID 720709;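 note: plate controls were vehicle for no effect and positive control for full effect; nearly all actives have a fitted effect of over 50% in size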
# EPAC1 agonist = activates human EPAC1 exchange factor; EPAC1 agonist qHTS, biochemical assay; response scale: 100% = response to 6.5 mM cAMP; 360,000 tested, 0.073% active; O95398; Potency, µM (doses to about 154 µM), inactives show at the top dose activation, most hits filed as activators; note: nearly all actives have a fitted effect of over 60% in size
#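 Nucleotide exchange assay: 100 nM EPAC1 with 250 nM Rap1B loaded with BODIPY-GDP and 50 uM GDP, room temperature. Fluorescence (480/540 nm) read every 5 min for 30 min; signal change normalized to 6.5 mM cAMP as full agonist.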
# EPAC2 agonist = agonists of human EPAC2 (RAPGEF4) | Q8WZA2 | EPAC2 activation, biochemical qHTS; response scale: 100% = 6.5 mM cAMP response | Potency, µM (doses to about 154 µM), inactives show at the top dose activation, hits mostly activators | 360,000 tested, 0.079% active | AID 720711; note: nearly all actives have a fitted effect of over 50% in size
# Target sequence (Q8WZA2 whole entry, looked up): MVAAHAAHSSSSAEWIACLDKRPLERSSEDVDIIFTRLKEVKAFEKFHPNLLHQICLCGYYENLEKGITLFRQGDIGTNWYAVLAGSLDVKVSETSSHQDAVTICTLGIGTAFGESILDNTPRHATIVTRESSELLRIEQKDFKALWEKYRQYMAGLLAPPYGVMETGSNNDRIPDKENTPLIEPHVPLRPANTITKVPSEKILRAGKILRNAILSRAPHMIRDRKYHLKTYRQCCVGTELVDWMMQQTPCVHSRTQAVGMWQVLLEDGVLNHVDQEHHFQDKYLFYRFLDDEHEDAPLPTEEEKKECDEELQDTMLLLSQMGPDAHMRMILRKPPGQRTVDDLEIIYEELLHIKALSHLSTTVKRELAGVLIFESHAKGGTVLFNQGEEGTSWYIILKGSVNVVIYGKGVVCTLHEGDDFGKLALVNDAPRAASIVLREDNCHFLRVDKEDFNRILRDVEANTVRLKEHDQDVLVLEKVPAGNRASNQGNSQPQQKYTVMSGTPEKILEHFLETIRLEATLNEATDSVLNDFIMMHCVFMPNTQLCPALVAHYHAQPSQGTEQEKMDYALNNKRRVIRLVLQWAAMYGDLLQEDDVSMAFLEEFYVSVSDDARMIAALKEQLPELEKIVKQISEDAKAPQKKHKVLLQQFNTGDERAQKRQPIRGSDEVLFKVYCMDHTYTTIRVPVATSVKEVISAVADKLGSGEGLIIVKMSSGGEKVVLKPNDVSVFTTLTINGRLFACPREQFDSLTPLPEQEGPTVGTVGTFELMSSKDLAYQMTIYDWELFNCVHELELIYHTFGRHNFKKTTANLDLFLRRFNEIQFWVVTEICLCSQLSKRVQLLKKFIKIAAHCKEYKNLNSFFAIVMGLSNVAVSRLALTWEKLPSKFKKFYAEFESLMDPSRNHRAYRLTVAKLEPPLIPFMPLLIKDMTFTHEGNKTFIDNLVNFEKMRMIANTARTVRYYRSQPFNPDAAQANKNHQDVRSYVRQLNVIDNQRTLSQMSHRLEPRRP
#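 Each well held 100 nM EPAC2, 250 nM RAP1B-BODIPY-GDP and 50 uM GDP. Fluorescence, read at 5-min intervals to 30 min, was referenced to a 6.5 mM cAMP positive control.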
# EPAC2 antag = blocks human EPAC2 exchange factor; Q8WZA2; EPAC2 GEF exchange of Rap1B-BODIPY-GDP, fluorescence; Potency, µM (titrated, usually from 114 µM), for the others: at the highest dose activity, negative = inhibition, actives largely listed as inhibitors; 360,000 tested, 0.18% active; AID 720708; note: % is set by controls: 0 for no effect and ±100 for the full control effect; nearly all actives have a fitted effect of over 45% in size
# BRCA1 expr up = BRCA1 expression activation | MCF7-BRCA1-FFLuc reporter, luminescence, 48 h; response scale: scaled: vehicle 0%, 10 µM genistein 100% | AID 624202 | Potency, µM (titrated, usually from 46.1 µM), for the others: at the top dose activation, usual class: activators | 380,000 tested, 1.1% active; note: nearly all actives have a fitted effect of over 80% in size
#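 MCF7 cells carrying a BRCA1-firefly luciferase reporter (2000 cells/well, phenol-red free MEM) were attached for 2 h at 37 °C, then given compounds for 48 h. Luminescence was read 15 min after luciferase reagent; activity normalized to genistein (10 microM) and DMSO.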
# Active calls of the source: *; ? = inconclusive; / = no result given; ! = not active in a repeat; [ ] = another dose, or the depositor's remark. Calls come from the whole dose curve; as a rule, active = well fitted curve in the direction sought with a large enough effect; inconclusive = small, poorly fitted or top-dose-only effect, or another doubt; inactive = no such curve, though single readings can be large; an effect the other way counts as inactive or inconclusive. Potency is the fitted concentration of half-maximal effect.
SMILES,RGS4 inhibitor,EPAC1 antagonist,EPAC1 agonist,EPAC2 agonist,EPAC2 antag,BRCA1 expr up
COc1ccc(C(=O)COC(=O)c2cccs2)cc1,16%,-14%,0%,16%,-26%,13µM*
CCOC(=O)CC(NC(=O)c1cc2cc(Br)cc(OC)c2oc1=O)c1ccc(OC)cc1 (configuration not stated),17%,/,/,/,/,29%
O=C(CSc1nc2cc(Cl)ccc2o1)Nc1ccc(N2CCOCC2)cc1,-23%,8%,-6%,5%,0%,13µM*
OC1CCN(C(=S)NCCc2ccccc2)CC1,14%,-7%,-3%,7%,-4%,24%
Cc1ccc(COc2ccc(C)nc2[N+](=O)[O-])cc1,-4%,-13%,1%,6%,5%,4.5µM*
Fc1ccc(CSc2ccc(-c3cccs3)nn2)cc1,-36%,8%,-12%,12%,6%,10µM*
Cn1c(C(=O)NC2CCCCC2)cc2sccc21,-20%,13%,-8%,6%,13%,5.6µM*
Cc1nc2cc(NC(=O)NCc3ccco3)ccc2n1C,3%,8%,-1%,-3%,0%,11µM*
CN(C(=O)c1cc(-c2ccc3c(c2)OCO3)on1)c1ccccc1,5%,-15%,2%,7%,-21%,2.8µM*
CCC1CCCCN1C(=O)CSc1nnc(-c2ccc(Cl)cc2)o1 (configuration not stated),6%,-7%,-12%,-5%,10%,0%
CC1=NN(c2ccccc2)C(=O)C1=Cc1ccccc1,/,50µM*,21%,16%,19%,-21%
CCOc1ccc(OCCC(=O)OCC(=O)c2c(N)n(CC(C)C)c(=O)n(C)c2=O)cc1,/,-7%,7%,3%,7%,-8%
CC(C)(C)c1nnc(NC(=O)COc2ccc3c(c2)OCO3)s1,6%,-26%,-46%,0%,-3%,2.5µM*
N/C(=N\OC(=O)CCC1CCCC1)c1ccccn1,-27%,-11%,5%,-15%,26%,7.1µM*
COc1c(C)cccc1C(=O)Nc1ccc(N2CCN(S(C)(=O)=O)CC2)cc1,-5%,-23%,15%,1%,-1%,3.5µM*
N#C/C(C(=O)N1CCCCC1)=C1\Nc2ccccc2S1,1%,-9%,2%,6%,5%,8.9µM*
N/C(=N\N=C\c1ccc([N+](=O)[O-])cc1)c1nonc1N,5%,-16%,-3%,8%,2%,?
CCSc1ccc(/C(N)=N/OC(=O)c2cccs2)cn1,4%,-2%,12%,11%,2%,10µM*
O=C(NNC(=O)c1cccs1)c1ccccc1,-7%,1%,-11%,8%,8%,53%
O=C(Nc1ccc(N2CCCCC2)cc1)c1ccc(F)cc1,-4%[11.4 µM],10%,4%,-9%,-4%,?
COc1ccc(N)c2c1C(=O)c1ccccc1C2=O,0%,3%,-3%,-3%,-18%,?
O=C(COC(=O)c1cc([N+](=O)[O-])ccc1N1CCOCC1)c1ccccc1,-16%,?,10%,-1%,-6%,0%
CC1CCCN(C(=O)CSc2nc3ccccc3o2)C1 (configuration not stated),-14%,2%,0%,4%,11%,8.9µM*
CCc1cc2c(CN(C)Cc3ccccc3F)cc(=O)oc2cc1O,-3%,-20%,18%,5%,?,-62%
COCCn1c(-c2ccc(OC)cc2)c(-c2ccc(OC)cc2)oc1=O,-7%,16%,-2%,2%,35µM*,-11%
Cc1occc1C(=O)Nc1ccc(S(=O)(=O)N2CCN(C)CC2)cc1,9%,5%,-6%,0%,5%,1%
CCCC(=O)OCCNc1cc(SCc2ccco2)c2nonc2c1[N+](=O)[O-],-72%,40µM*,1%,-10%,-7%,-75%

# Compound activity: PubChem, National Center for Advancing Translational Sciences (NCATS)
